Results filed as inconclusive are left out. Activity calls are given as the source filed them. Calls follow the shape of the dose curve; as a rule, active = well fitted curve in the direction sought with a large enough effect; inconclusive = small, poorly fitted or top-dose-only effect, or another doubt; inactive = no such curve, though single readings can be large; an effect the other way counts as inactive or inconclusive.

Assay [1] is described as follows: qHTS for Inhibitors of Plasmodium falciparum (DD2) proliferation (AID 504314). Also: potency is read from the fitted curve at half-maximal effect. The following applies: P. falciparum Dd2 in erythrocytes, SYBR Green growth, 72 h; series mostly up to 1.12 µM. Summed up: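 Fluorescence read-out (ex 485/em 535 nm) of SYBR Green-stained parasite DNA quantifies intraerythrocytic growth. Cultures at 0.3% parasitemia and 2.5% hematocrit were treated for 72 h; data normalized to DMSO and 0.29 uM artemisinin wells.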
For orientation: In qHTS, concentration-response curves come from the screen itself.

A short description of assay [2]: qHTS for Inhibitors of Plasmodium falciparum (GB4) proliferation (AID 504315). Also: nearly all actives have a fitted effect of over 50% in size. Also: potency is read from the fitted curve at half-maximal effect. Conditions: P. falciparum GB4 in erythrocytes, SYBR Green DNA, 72 h; series mostly up to 6.7 µM. Summed up: (§1)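 Erythrocytes infected with P. falciparum line (0.3% parasitemia, 2.5% hematocrit final) incubated with compounds 72 h at 37 °C, 5% CO2; SYBR Green lysis buffer added, fluorescence read next day. Normalized to 0.29 uM artemisinin and DMSO.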

Assay [3] can be described thus: qHTS for Inhibitors of Plasmodium falciparum (7G8) proliferation (AID 504316). Also: nearly all actives have a fitted effect of over 65% in size. Also: potency is read from the fitted curve at half-maximal effect. Conditions: P. falciparum 7G8 in erythrocytes, SYBR Green DNA, 72 h; series mostly up to 6.7 µM. Summed up: as §1
A short description of assay [4]: qHTS for Inhibitors of Plasmodium falciparum (HB3) proliferation (AID 504318). Also: nearly all actives have a fitted effect of over 60% in size. The following applies: P. falciparum HB3 in erythrocytes, SYBR Green DNA, 72 h; series mostly up to 7.21 µM. Summed up: as §1
Assay [5] can be described thus: qHTS for Inhibitors of Plasmodium falciparum (CP250) proliferation (AID 504320). The following applies: P. falciparum CP250 in erythrocytes, SYBR Green DNA, 72 h; series mostly up to 6.7 µM. An outline of the steps:
as §1

For the compound `CCCCC1=CC2=C(c3ccco3)C(=O)C(C)(OC(=O)c3ccc(OC)cc3)C(=O)C2=CN1CCc1c[nH]c2ccccc12` (configuration not stated), the Potency result in assay [1], in assay [2], in assay [3], in assay [4] and in assay [5] was “inactive” in each case.
On to `CCCCC1=CC2=CC(=O)C(C)(OC(=O)CC)C(=O)C2=CN1c1ccccc1` (configuration not stated), for which the Potency entry in assay [1], in assay [2], in assay [3], in assay [4] and in assay [5] was “inactive” in each case.
Turning to `COC(=O)[C@H]1[C@H](CCc2ccccc2)NC(=O)N(Cc2ccccc2)[C@@H]1C`, the Potency result in assay [1], in assay [2], in assay [3], in assay [4] and in assay [5] was “inactive” in each case.
Take `COC(=O)CCC(=O)OC1(C)C(=O)C=C2C=C(C3CC3)N(CCN3CCOCC3)C=C2C1=O` (configuration not stated): the Potency result in assay [1], in assay [2], in assay [3], in assay [4] and in assay [5] was “inactive” in each case.
Consider `CCN1C(=O)N[C@H](c2ccc(Br)cc2)C(C(=O)OC)=C1C`, for which the Potency entry in assay [1], in assay [2], in assay [3], in assay [4] and in assay [5] was “inactive” throughout.
Regarding `C/C=C/C1=Cc2ccccc2C(CC(=O)OC)N1C(=O)OC` (configuration not stated), the Potency entry in assay [1] and in assay [2] was “inactive” each time.
With `COC(=O)CCCC1=CC2=C(c3ccccc3)C(=O)C(C)(OC(=O)C3CCCC3)C(=O)C2=CN1CC(C)C` (configuration not stated), the Potency result in assay [1], in assay [2], in assay [3] and in assay [4] was “inactive” throughout.
Turning to `CC1(C)O[C@@H]2[C@@H](O1)C(c1ccccc1)(c1ccccc1)OP(=O)(O)OC2(c1ccccc1)c1ccccc1`, the Potency result in assay [1], in assay [2] and in assay [3] was “inactive” each time.
Consider `C=CC1=C2C=C(C3CC3)N(Cc3ccco3)C=C2C(=O)C(C)(OC(=O)c2ccco2)C1=O` (configuration not stated), for which the Potency result in assay [1], in assay [2], in assay [3], in assay [4] and in assay [5] was “inactive” in each case.
`CCCCc1nc2c(c3c1C[C@H](C)OC3)CN(S(=O)(=O)c1ccc3c(c1)OCCN3C)CC2`: the Potency entry in assay [1], in assay [2], in assay [3] and in assay [5] was “inactive” in each case.
Turning to `CCCCC1=CC2=CC(=O)C(C)(OC(=O)CC)C(=O)C2=CN1CCCN(CC)CC` (configuration not stated), the Potency result in assay [1], in assay [2], in assay [3], in assay [4] and in assay [5] was “inactive” throughout.
Turning to `COC(=O)[C@@H](NC(=O)N1CCc2nc(-c3ccccc3)c3c(c2C1)CO[C@@H](C)C3)C(C)C`, the Potency entry in assay [1], in assay [2] and in assay [4] was “inactive” throughout.
Take `C=CCOC(=O)C(C(C)=O)[C@@H](NC(=O)OC)c1cccc(C(F)(F)F)c1` (some centres not stated): the Potency result in assay [1], in assay [2], in assay [3] and in assay [5] was “inactive” each time.
For `CC1(OC(=O)C2CCCC2)C(=O)C=C2C=C(c3ccsc3)N(c3ccc(CO)cc3)C=C2C1=O` (configuration not stated), the Potency result in assay [1], in assay [2], in assay [3], in assay [4] and in assay [5] was “inactive” throughout.
As for `CCCCC1=CC2=CC(=O)C(C)(OC(=O)CC)C(=O)C2=CN1CCc1ccc(Br)cc1` (configuration not stated), the Potency entry in assay [1], in assay [2], in assay [3] and in assay [5] was “inactive” each time.
Turning to `C=C(C(C)=O)C(O)c1cccs1` (configuration not stated), the Potency result in assay [1], in assay [2], in assay [3] and in assay [5] was “inactive” throughout.
Regarding `CCCCC1=CC2=CC(=O)C(C)(OC(=O)CC)C(=O)C2=CN1c1ccc(OC)cc1` (configuration not stated), the Potency result in assay [1], in assay [2], in assay [3] and in assay [5] was “inactive” throughout.
With `CC(=O)C1=C(C)N(Cc2ccccc2)C(=O)N[C@H]1c1ccco1`, the Potency result in assay [1], in assay [2], in assay [3] and in assay [5] was “inactive” throughout.
For `COC(=O)C1=C(C(=O)OC)[C@@H]2N(C)c3ccccc3[C@@]23C[C@@H](CO)N(C(=O)c2cc(C)oc2C)C3=N1`, the Potency result in assay [1], in assay [2], in assay [3] and in assay [5] was “inactive” in each case.
As for `COC(=O)C1=C(C(=O)OC)[C@@H]2N(C)c3ccc(OC)cc3[C@@]23C[C@@H](C(=O)OC)N(S(=O)(=O)c2cccs2)C3=N1`, the Potency result in assay [1], in assay [2], in assay [3] and in assay [5] was “inactive” each time.
As for `COC(=O)CCCC1=CC2=C(c3ccccc3)C(=O)C(C)(OC(=O)C3CCCC3)C(=O)C2=CN1C1CCCC1` (configuration not stated), the Potency entry in assay [1], in assay [2], in assay [3] and in assay [5] was “inactive” throughout.
In the case of `CC1(OC(=O)CCc2ccccc2)C(=O)C=C2C=C(c3ccc(C#N)cc3)N(Cc3ccco3)C=C2C1=O` (configuration not stated), the Potency result in assay [1], in assay [2], in assay [3] and in assay [5] was “inactive” throughout.
For `COC(=O)CCC(=O)OC1(C)C(=O)C2=CN(C(CO)CO)C(c3ccc(OC)cc3)=CC2=C(Br)C1=O` (configuration not stated), the Potency result in assay [1], in assay [2], in assay [3], in assay [4] and in assay [5] was “inactive” each time.
Take `COC(=O)CCC(=O)OC1(C)C(=O)C2=CN(Cc3ccc(OC)cc3)C(c3ccc(OC)cc3)=CC2=C(Br)C1=O` (configuration not stated): the Potency result in assay [1], in assay [2], in assay [3] and in assay [5] was “inactive” in each case.
Consider `CCN(CC)CCCN1C=C2C(=O)C(C)(OC(=O)CCc3ccccc3)C(=O)C=C2C=C1c1ccc(C#N)cc1` (configuration not stated), for which the Potency result in assay [1], in assay [2], in assay [3] and in assay [5] was “inactive” each time.
On to `CCCC[C@]12Cc3cc(OC)c(OC)cc3[C@H](O1)C1=C(O2)C(=O)c2ccccc2C1=O`, for which the Potency in assay [1] is 3 µM (active); in assay [2], 1.69 µM (active); in assay [3], 1.51 µM (active). For the same compound, the Potency entry in assay [5] was “inactive”.
Consider `C=C[C@@]1(C)CC[C@H](O)[C@H]2C(=O)CCC[C@H]21`, for which the Potency result in assay [1], in assay [2], in assay [3] and in assay [5] was “inactive” in each case.
`CCCNC(=O)N1C2=NC(C(=O)OC)=C(C(=O)OC)[C@@H]3Nc4ccccc4[C@]23C[C@H]1C(=O)OC`: the Potency entry in assay [1], in assay [2], in assay [3] and in assay [5] was “inactive” each time.

Values taken from PubChem BioAssay (NCATS).
